“And” between values parts separate entries of the source, which are not always exact repeats. Equal values may be shown once. Records with an inconclusive call do not appear. A call without a number means that no potency is given here. Values without a mark were called inactive. The source made the active and inactive calls. Calls come from the whole dose curve; as a rule, active = well fitted curve in the direction sought with a large enough effect; inconclusive = small, poorly fitted or top-dose-only effect, or another doubt; inactive = no such curve, though single readings can be large; an effect the other way counts as inactive or inconclusive.
Columns and labels:
[1] = biological target: Cytochrome P450 3A7 (Homo sapiens) (UniProt P24462); test: Cytochrome P450 family 3 subfamily A member 7 (CYP3A7) small molecule antagonists: luciferase biochemical qHTS assay (AID 1963596); note: nearly all actives have a fitted effect of over 40% in size
How it was run: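 Luminescence read-out (relative luminescence units) after 20 min with detection reagent, which stops the reaction. Enzyme, proluciferin substrate and compound preincubated 10 min, RT; NADPH regeneration system then started 1 h reaction. Ketoconazole as positive control.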

[2] = Viability qHTS for spleen associated tyrosine kinase inhibitor (SYKi) naive MV4-11 cells (AID 1963823); note: nearly all actives have a fitted effect of over 40% in size; note: potency is the fitted concentration of half-maximal effect
How it was run: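 Seeding of 500 SYKi-naive MV4-11 cells per well onto pre-dispensed compounds preceded a 72 hr incubation at 37 C. Luminescent CellTiter-Glo signal, read after 10 min at room temperature, reflected viable cells.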

[3] = Viability qHTS for spleen associated tyrosine kinase inhibitor (SYKi) drug resistant MV4-11 cells (AID 1963824); note: nearly all actives have a fitted effect of over 35% in size; note: potency is the fitted concentration of half-maximal effect
How it was run: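 SYK-inhibitor-resistant MV4-11 AML cells were seeded at 500 per well onto compound and cultured 72 hours (37 °C, 5% CO2). CellTiter-Glo was then added, and after 10 min at room temperature, luminescence gave viability.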

[4] = Cellular viability qHTS for adrenocortical cancer (ACC) cell line SW-13 (AID 1963989); conditions: SW-13 ACC cells viability, CellTiter-Glo, 48 h; activity (max response): stronger effect = lower value; note: nearly all actives have a fitted effect of over 65% in size; note: potency is the fitted concentration of half-maximal effect;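 for activity (max response): cells grown in serum-free medium with ITS supplement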
How it was run: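 Viability was read as CellTiter-Glo luminescence after 48 h compound treatment (up to 46 uM final) of SW-13 cells grown serum-free; titration curves were fit with a four-parameter logistic model to give IC50 and efficacy.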

[5] = Cellular viability qHTS for adrenocortical cancer (ACC) cell line NCI-H295R (AID 1963990); note: nearly all actives have a fitted effect of over 60% in size; note: potency is the fitted concentration of half-maximal effect
How it was run: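 CellTiter-Glo ATP luminescence, read 48 h after compound addition, measured viability of NCI-H295R adrenocortical cells grown serum-free with ITS. Final concentrations spanned up to 46 uM. Data normalized to DMSO and doxorubicin, fitted for IC50 and maximal response.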

Sequence of Cytochrome P450 3A7 (Homo sapiens) (P24462 whole entry, looked up): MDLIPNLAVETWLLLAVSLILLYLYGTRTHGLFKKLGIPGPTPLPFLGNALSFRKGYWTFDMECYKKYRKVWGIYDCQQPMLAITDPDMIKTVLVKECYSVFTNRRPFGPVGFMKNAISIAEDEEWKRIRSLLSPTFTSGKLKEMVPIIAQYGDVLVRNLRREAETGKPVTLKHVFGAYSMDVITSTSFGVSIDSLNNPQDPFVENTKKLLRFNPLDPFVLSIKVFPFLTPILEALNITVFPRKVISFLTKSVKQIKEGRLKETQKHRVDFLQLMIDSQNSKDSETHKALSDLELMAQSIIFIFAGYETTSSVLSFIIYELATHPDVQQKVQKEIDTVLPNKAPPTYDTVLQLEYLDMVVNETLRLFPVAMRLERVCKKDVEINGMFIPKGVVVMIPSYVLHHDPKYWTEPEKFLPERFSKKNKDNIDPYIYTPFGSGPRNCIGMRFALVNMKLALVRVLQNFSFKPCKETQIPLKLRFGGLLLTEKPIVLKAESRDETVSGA

Structure (SMILES)	Potency [1]	Potency [2]	Potency [3]	activity (max response) [4]	Potency [5]	activity change, negative = inhibition [1]	viability (% of control) [2]	viability, % of control [3]	activity change, negative = viability loss [5]	Potency [4]
C[C@H]1[C@H]2CC[C@H]3[C@@H]4CC=C5C[C@@H](N(C)C)CC[C@]5(C)[C@H]4CC[C@]23CN1C	inactive	inactive	inactive	-17.7%	inactive	–	–	–	–	–
CCCCCC[C@@H](CCC)C(=O)O	inactive	inactive	inactive	6.05%	inactive	–	–	–	–	–
O=C(O)CC(O)C(=O)O (stereo not given)	inactive	inactive	inactive	12.9%	inactive	–	–	–	–	–
CC1(C)[C@@H]2CC[C@@]1(C)C(=O)C2	inactive	inactive	inactive	10.1%	inactive	–	–	–	–	–
C[N+](C)(C)CCCCCCCCCC[N+](C)(C)C	inactive	inactive	inactive	14.5%	inactive	–	–	–	–	–
CNC(=O)c1c(I)c(NC(C)=O)c(I)c(C(=O)O)c1I	inactive	inactive	inactive	10%	inactive	–	–	–	–	–
NCCNCCNCCNCCN	–	–	–	2.38%	–	14.5% [at 11.5 µM]	121% [at 9.25 µM]	109% [at 9.25 µM]	1% [at 9.17 µM]	–
O=C(O)Cc1cccc2ccccc12	inactive	inactive	inactive	3.96% and 12.8%	inactive	–	–	–	–	–
C[C@](N)(Cc1ccc(O)cc1)C(=O)O	–	–	–	-6.01%	–	1.38% [at 4.83 µM]	79.1% [at 4.97 µM]	90.5% [at 4.97 µM]	-1.14% [at 3.81 µM]	–
CCCCCCCCCCCCCC(=O)OC(C)C	inactive	inactive	inactive	6.54%	inactive	–	–	–	–	–
CNC[C@H](O)c1cccc(O)c1	inactive	0.531 µM (active)	inactive	10.6% and -8.09%	inactive	–	–	–	–	–
O=C(Cn1ccnc1[N+](=O)[O-])NCCO	inactive	inactive	inactive	10.4%	inactive	–	–	–	–	–
COc1ccc(C(=O)N2CCN(CC(=O)N3CCOCC3)CC2)cc1	inactive	inactive	inactive	8.16%	inactive	–	–	–	–	–
N#CCC(=O)NN	inactive	inactive	inactive	8.55%	inactive	–	–	–	–	–
Nc1c[n+](N2CCOCC2)no1	inactive	inactive	inactive	-4.73%	inactive	–	–	–	–	–
CN(C)[C@@H]1C(=O)C(C(=O)NCN2CCCC2)=C(O)[C@@]2(O)C(=O)C3=C(O)c4c(O)cccc4[C@@](C)(O)C3C[C@@H]12 (stereo not given in full)	inactive	inactive	inactive	-7.75%	inactive	–	–	–	–	–
CCCCCCCCCCC(CO)CCCCCCCC (stereo not given)	inactive	inactive	inactive	0.379%	inactive	–	–	–	–	–
O=C(O)c1ccccc1OP(=O)(O)O	inactive	inactive	inactive	16.4%	inactive	–	–	–	–	–
N[C@@H](CCC(=O)N[C@@H](CS)C(=O)NCC(=O)O)C(=O)O	inactive	inactive	inactive	-1.28%	inactive	–	–	–	–	–
CC(=O)N[C@@H](CS)C(=O)O	inactive	inactive	inactive	15.1%	inactive	–	–	–	–	–

Structure (SMILES)	Potency [1]	Potency [2]	Potency [3]	activity (max response) [4]	Potency [5]	activity change, negative = inhibition [1]	viability (% of control) [2]	viability, % of control [3]	activity change, negative = viability loss [5]	Potency [4]
C#CC(C)(CC)OC(=O)c1ccccc1C(=O)O (stereo not given)	inactive	inactive	inactive	8.16%	inactive	–	–	–	–	–
CN1CCN(C2CCN(C(=O)Nc3cc(Oc4ccc(NC(=O)C5(C(=O)Nc6ccc(F)cc6)CC5)c(F)c4)ccn3)CC2)CC1	inactive	65.1 nM (active) and 93.4 nM (active)	116 nM (active) and 132 nM (active)	–	25.1 µM (active)	–	–	–	–	28.2 µM (active)
O=C(O)/C=C/c1ccc(Cn2ccnc2)cc1	inactive	inactive	inactive	7.34% and 4.34%	inactive	–	–	–	–	–
Nc1cc(=O)[nH]c(N)n1	inactive	inactive	inactive	-6.62%	inactive	–	–	–	–	–
CC(=O)Nc1ccc(C(=O)O)cc1	inactive	inactive	inactive	11.7%	inactive	–	–	–	–	–
CCOc1ccccc1OCC1CNCCO1 (stereo not given)	inactive	inactive	inactive	-0.481%	inactive	–	–	–	–	–
C[n+]1ccccc1/C=N/O	inactive	inactive	inactive	3.67%	inactive	–	–	–	–	–
NC(=O)COCCN1CCN(C(c2ccccc2)c2ccc(Cl)cc2)CC1 (stereo not given)	inactive	inactive	inactive	0.82%	inactive	–	–	–	–	–
CN(C)CCN(Cc1cccs1)c1ccccn1	inactive	inactive	inactive	15.3%	inactive	–	–	–	–	–
CCC(=O)c1ccc(O)cc1	inactive	inactive	7.5 µM (active)	5.38%	inactive	–	–	–	–	–
CCn1cc(C(=O)O)c(=O)c2cc3c(cc21)OCO3	inactive	inactive	inactive	-2.41%	inactive	–	–	–	–	–
COc1cc2ncnc(Nc3ccc(F)c(Cl)c3)c2cc1NC(=O)/C=C/CN1CCCCC1	inactive	1.64 µM (active)	1.64 µM (active)	–	4.47 µM (active)	–	–	–	–	0.708 µM (active)
O=C(O)c1ccccc1O	inactive	inactive	inactive	13.2%	inactive	–	–	–	–	–
OCCN1C[C@H](O)[C@@H](O)[C@H](O)[C@H]1CO	inactive	inactive	inactive	9.26% and -11.1%	inactive	–	–	–	–	–
CC(=O)O[C@@H]1CC2C3CCc4cc(OC(=O)c5ccccc5)ccc4C3CCC2(C)[C@H]1OC(C)=O (stereo not given in full)	inactive	inactive	inactive	3.65%	inactive	–	–	–	–	–
OC1C(O)C(O)C(O)C(O)C1O (stereo not given)	inactive	inactive	inactive	-3.11%	inactive	–	–	–	–	–
O=C(O)c1ccccc1S	inactive	inactive	inactive	5.53%	inactive	–	–	–	–	–
O=C1C(=O)c2ccccc2C(O)=C1C1CCC(c2ccc(Cl)cc2)CC1 (stereo not given)	inactive	inactive	inactive	9.49%	inactive	–	–	–	–	–
C/C(=N\O)c1ccc(OCC(=O)N2CCCCC2)cc1	inactive	inactive	inactive	-4.8%	inactive	–	–	–	–	–
Cc1scc2c1N(C(=O)CN1CCN(C)CC1)c1ccccc1NC2=O	inactive	inactive	inactive	2.88%	inactive	–	–	–	–	–

Structure (SMILES)	Potency [1]	Potency [2]	Potency [3]	activity (max response) [4]	Potency [5]	activity change, negative = inhibition [1]	viability (% of control) [2]	viability, % of control [3]	activity change, negative = viability loss [5]	Potency [4]
O=C1NCC2(CCN(CCc3ccccc3)CC2)O1	inactive	inactive	inactive	4.78%	inactive	–	–	–	–	–
Cc1cccc(C)c1NC(=O)CN1CCCCCC1	inactive	inactive	inactive	6.22%	inactive	–	–	–	–	–
O=C(O)C1CCC1	inactive	inactive	inactive	11.6%	inactive	–	–	–	–	–
C[C@@H](O)[C@H]1C(=O)N2C(C(=O)O)=C(S[C@@H]3CN[C@H](C(=O)N(C)C)C3)[C@H](C)[C@H]12	inactive	inactive	inactive	7.3% and 9.96%	inactive	–	–	–	–	–
CCCNC(C)C(=O)Nc1c(C)csc1C(=O)OC (stereo not given)	inactive	inactive	inactive	8.19%	inactive	–	–	–	–	–
CCOc1cc(C(=O)N2CCC(N3CCN(C)CC3)CC2)ccc1Nc1ncc2c(n1)N(C1CCCC1)c1ccccc1C(=O)N2C	inactive	651 nM (active) and 1.05 µM (active)	651 nM (active) and 934 nM (active)	–	17.8 µM (active)	–	–	–	–	28.2 µM (active)
CC(C)=CCC/C(C)=C/CC/C(C)=C/CCC(=O)OC/C=C(\C)CCC=C(C)C	inactive	inactive	inactive	14.2%	inactive	–	–	–	–	–
CC(=O)NC(Cc1ccccc1)C(=O)O (stereo not given)	inactive	inactive	inactive	-3.3%	inactive	–	–	–	–	–
O=C(O)[C@H](O)[C@@H](O)[C@H](O[C@@H]1O[C@H](CO)[C@H](O)[C@H](O)[C@H]1O)[C@H](O)CO	inactive	inactive	inactive	9.39%	inactive	–	–	–	–	–
C[C@H](N)[C@H](O)c1cccc(O)c1	inactive	inactive	inactive	0.409%	inactive	–	–	–	–	–
OC[C@H]1O[C@@H](n2cnc3c2NC=NC[C@H]3O)C[C@@H]1O	inactive	inactive	inactive	12.8%	inactive	–	–	–	–	–
COC(=O)Nc1nc2ccc(C(=O)C3CC3)cc2[nH]1	inactive	1.06 µM (active)	0.75 µM (active)	–	0.461 µM (active)	–	–	–	–	0.731 µM (active)
COc1ccccc1N1CCN(CC(O)COc2cc(OC)c(OC)c(OC)c2)CC1 (stereo not given)	inactive	inactive	inactive	13.2%	inactive	–	–	–	–	–
NC(N)=NCCC[C@H](N)C(=O)O	–	–	–	-3.82%	–	2.52% [at 4.83 µM]	90.4% [at 4.97 µM]	98.3% [at 4.97 µM]	-23.9% [at 3.81 µM]	–
CC(=O)Nc1nnc(S(N)(=O)=O)s1	inactive	inactive	inactive	5.04%	inactive	–	–	–	–	–
Cc1c(C)c2c(c(C)c1OC(=O)c1cccnc1)CC[C@@](C)(CCC[C@H](C)CCC[C@H](C)CCCC(C)C)O2	inactive	inactive	inactive	-0.414%	inactive	–	–	–	–	–
CC(C(=O)O)c1ccc2c(c1)Cc1cccnc1O2 (stereo not given)	inactive	inactive	inactive	-0.725%	inactive	–	–	–	–	–
CC(C)(C)c1nnc(NS(=O)(=O)c2ccccc2)s1	inactive	inactive	inactive	4.7%	inactive	–	–	–	–	–
CC[C@H]1CN2CCc3cc(OC)c(OC)cc3[C@@H]2C[C@@H]1C[C@H]1NCCc2cc(OC)c(OC)cc21	inactive	106 nM (active) and 83.3 nM (active)	133 nM (active) and 93.4 nM (active)	–	146 nM (active) and 282 nM (active)	–	–	–	–	231 nM (active) and 447 nM (active)
